Laboratory results as given in PubChem BioAssay (NCI).
About 83,000 compounds went through this panel and 20% of them were active in at least one assay; those are over-represented in the sample as a whole.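 48-hour exposure, single concentration, 96-well plates; percent growth endpoint where 0 means no net growth. Active: below 10.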 A number with no mark means an inactive call. Calls of active or inactive are those of the source.

system: HOP-62 NSCLC; test: NCI-60 one-dose screen, 48 h (100 = growth as untreated, 0 = no growth, -100 = all killed); conditions: 10 µM unless noted

Row | Compound | growth
1 | Cc1cccc(-c2nc(Nc3ccc4ncsc4c3)c3ccccc3n2)n1 | 80.2%
2 | COc1ccc(-c2cc(-c3ccccc3)nc(N3CCN(CCNc4ccnc5cc(Cl)ccc45)CC3)n2)cc1 | 94.8%
3 | N#Cc1cccc(C2C3=C(COC3=O)N(CCO)c3cc4c(cc32)OCO4)c1 (stereo not given) | 32.2%
4 | CCN1C(=O)N(CC)C2C1NC(=S)N2/N=C/c1ccc(OC)cc1 (stereo not given) | 59.5%
5 | Nc1[nH]c(=S)nc2oc(-c3ccccc3)c(-c3ccccc3)c12 | 86.6%
6 | N=C(N)c1ccc(-c2ccc(-c3cc(Cl)cc(Cl)c3)s2)nc1 | 86.5%
7 | c1ccc2c(c1)CCCc1nnc3nc4ccccc4n3c1-2 | 34.8%
8 | Nc1[nH]n2cc(-c3ccc(F)cc3)nc2c1N=Nc1ccc(S(N)(=O)=O)cc1 | 90.7%
9 | CNC(C)[C@H]1CCC2C3CC=C4C(=O)[C@@H](NC(=O)C=C(C)C)CC[C@]4(C)C3CC[C@@]21C (stereo not given in full) | -4.38% (active)
10 | COc1ccc2c(c1)/C(=N/c1n[nH]c(=S)s1)C(=O)N2 | 99.9%
11 | Cc1ccc(-c2nc(SCc3nc4cc(Cl)c(Cl)cc4[nH]3)[nH]c(=O)c2C#N)cc1 | 91.9%
12 | COc1ccc2c(c1)c(/C(O)=C1\COC(=O)C1=O)cn2Cc1ccc(F)cc1 | 112%
13 | O=C1/C(=C2\SC(=S)N(C3CC3)C2=O)SC(=S)N1C1CC1 | 99.3%
14 | C#CC#CC#CC#CC#CC#CC#CC#CCC1OC[C@H](COC(=O)O[C@@H](C(=O)O[C@H]2C[C@@]3(O)[C@@H](OC(=O)c4ccccc4)[C@@H]4[C@]5(OC(C)=O)CO[C@@H]5C[C@H](O)[C@@]4(C)C(=O)[C@H](OC(C)=O)C(=C2C)C3(C)C)[C@@H](NC(=O)c2ccccc2)c2ccccc2)O1 (stereo not given in full) | 38.5%
15 | Cc1nnc(-c2ccc3c(c2)nc(/C=C/c2ccccc2)n3C2CCCCC2)o1 | 83%
16 | Nc1nc(N)c2c(n1)NC(c1ccc(Cl)cc1)C1CCc3ccccc3C1=N2 (stereo not given) | 84.2%
17 | Fc1ccc(Cn2cc(CSc3nc4ccccc4o3)nn2)cc1 | 87.5%
18 | CC(C)(C)c1cc(Cl)c(O)c(CNCCO)c1 | 101%
19 | Nc1nc2c(c3ncccc13)C(c1cccc(Cl)c1)Cc1ncccc1-2 (stereo not given) | 20.1%
20 | COc1ccc(C(=O)N2c3ccccc3Sc3ccccc32)c(C(F)(F)F)c1 | 42.8%

Row | Compound | growth
21 | Cc1ccc(C(=O)c2ccc(CC(=O)NN3C(=O)c4ccccc4C3=O)n2C)cc1 | 88.9%
22 | C=C1C(=O)O[C@H]2[C@H]1CC/C(Cn1cc(CCC)nn1)=C\CC[C@@]1(C)O[C@@H]21 | 73.9%
23 | O=C(/C=C/c1ccccc1)c1ccc(Nc2nc(Nc3ccc(F)cc3)nc(Nc3ccc(Cl)cc3)n2)cc1 | 102%
24 | N#Cc1cccc(C2C3=C(COC3=O)N(CCO)c3cc4c(cc32)CCC4)c1 (stereo not given) | 26.3%
25 | CCN1C(=O)N(CC)C2Nn3c(s/c(=C\c4ccccc4Br)c3=O)=NC21 (stereo not given) | 37%
26 | Cc1ccc(C=C2C(=O)NC(=O)NC2=O)cc1 | 92.1%
27 | Cc1cccc(N2CCC(=O)NC2=S)c1 | 110%
28 | N#C/C(=C\c1ccc(-c2cccc(C(F)(F)F)c2)o1)c1ccccc1 | 88.1%
29 | N#C/C(=C\c1ccc([N+](=O)[O-])cc1)n1nnc2cc(F)c(F)cc21 | 63.9%
30 | CC/C=C\CCC/C=C1/C(=O)C=C[C@@H]1C/C=C\CCCC(=O)OC | 42.3%
31 | CN(C)c1ccc(/C=C(\C#N)c2cc3ccccc3[nH]2)cc1 | 28.7%
32 | O=C(Nc1ccc(Br)cc1)C1=NCCCCN1 | 74.7%
33 | CNC(=O)c1cc(Oc2cccc3nc(NC(=O)Nc4cc(C(F)(F)F)ccc4Cl)ccc23)ccn1 | 95.2%
34 | COc1cccc(CCNc2ncnc3c2ncn3Cc2nnc3c4ccccc4c(Cl)nn23)c1 | 57.5%
35 | CCOC(=O)c1c(C)nc2c(c1N)/C(=C/c1ccc(OC)cc1)C(=O)N2Cc1ccccc1 | 58.1%
36 | O=S(=O)(NCCNc1nccc(-c2c(-c3ccc(F)c(O)c3)nc3sccn23)n1)c1ccc(F)cc1 | 48.3%
37 | S=C(c1ccc2c(c1)OCO2)N1CCN(c2cccc(Cl)c2)CC1 | 37.5%
38 | CN1CCN(CCOc2ccc(-c3cnc4c(-c5ccc(F)cc5)cnn4c3)cc2)CC1 | 72.6%
39 | O=C(Cc1ccc(/C=C/C(=O)c2ncc[nH]2)cc1)Nc1cc(C(F)(F)F)cc(C(F)(F)F)c1 | 106%
40 | CCN(CC)c1ccc(/C=N/NC(=O)Cc2ccc(Nc3ccnc(C(F)(F)F)c3)cc2)c(O)c1 | 24.5%

system: NCI-H460 lung; test: as above; conditions: 10 µM unless noted

Row | Compound | growth
41 | Cc1cccc(-c2nc(Nc3ccc4ncsc4c3)c3ccccc3n2)n1 | 36.1%
42 | COc1ccc(-c2cc(-c3ccccc3)nc(N3CCN(CCNc4ccnc5cc(Cl)ccc45)CC3)n2)cc1 | -68.6% (active)
43 | N#Cc1cccc(C2C3=C(COC3=O)N(CCO)c3cc4c(cc32)OCO4)c1 (stereo not given) | 14.8%
44 | CCN1C(=O)N(CC)C2C1NC(=S)N2/N=C/c1ccc(OC)cc1 (stereo not given) | 26.1%
45 | Nc1[nH]c(=S)nc2oc(-c3ccccc3)c(-c3ccccc3)c12 | 113%
46 | N=C(N)c1ccc(-c2ccc(-c3cc(Cl)cc(Cl)c3)s2)nc1 | -60.3% (active)
47 | c1ccc2c(c1)CCCc1nnc3nc4ccccc4n3c1-2 | 25.8%
48 | Nc1[nH]n2cc(-c3ccc(F)cc3)nc2c1N=Nc1ccc(S(N)(=O)=O)cc1 | 58.8%
49 | CNC(C)[C@H]1CCC2C3CC=C4C(=O)[C@@H](NC(=O)C=C(C)C)CC[C@]4(C)C3CC[C@@]21C (stereo not given in full) | -24.6% (active)
50 | COc1ccc2c(c1)/C(=N/c1n[nH]c(=S)s1)C(=O)N2 | 92.9%
51 | Cc1ccc(-c2nc(SCc3nc4cc(Cl)c(Cl)cc4[nH]3)[nH]c(=O)c2C#N)cc1 | 112%
52 | COc1ccc2c(c1)c(/C(O)=C1\COC(=O)C1=O)cn2Cc1ccc(F)cc1 | 103%
53 | O=C1/C(=C2\SC(=S)N(C3CC3)C2=O)SC(=S)N1C1CC1 | 103%
54 | C#CC#CC#CC#CC#CC#CC#CC#CCC1OC[C@H](COC(=O)O[C@@H](C(=O)O[C@H]2C[C@@]3(O)[C@@H](OC(=O)c4ccccc4)[C@@H]4[C@]5(OC(C)=O)CO[C@@H]5C[C@H](O)[C@@]4(C)C(=O)[C@H](OC(C)=O)C(=C2C)C3(C)C)[C@@H](NC(=O)c2ccccc2)c2ccccc2)O1 (stereo not given in full) | 10.3%
55 | Cc1nnc(-c2ccc3c(c2)nc(/C=C/c2ccccc2)n3C2CCCCC2)o1 | 82.4%
56 | Nc1nc(N)c2c(n1)NC(c1ccc(Cl)cc1)C1CCc3ccccc3C1=N2 (stereo not given) | 22.7%
57 | Fc1ccc(Cn2cc(CSc3nc4ccccc4o3)nn2)cc1 | 110%
58 | CC(C)(C)c1cc(Cl)c(O)c(CNCCO)c1 | 101%
59 | Nc1nc2c(c3ncccc13)C(c1cccc(Cl)c1)Cc1ncccc1-2 (stereo not given) | 6.87% (active)
60 | COc1ccc(C(=O)N2c3ccccc3Sc3ccccc32)c(C(F)(F)F)c1 | 9.51% (active)

Row | Compound | growth
61 | Cc1ccc(C(=O)c2ccc(CC(=O)NN3C(=O)c4ccccc4C3=O)n2C)cc1 | 104%
62 | C=C1C(=O)O[C@H]2[C@H]1CC/C(Cn1cc(CCC)nn1)=C\CC[C@@]1(C)O[C@@H]21 | 61.4%
63 | O=C(/C=C/c1ccccc1)c1ccc(Nc2nc(Nc3ccc(F)cc3)nc(Nc3ccc(Cl)cc3)n2)cc1 | 82.1%
64 | N#Cc1cccc(C2C3=C(COC3=O)N(CCO)c3cc4c(cc32)CCC4)c1 (stereo not given) | 3.78% (active)
65 | CCN1C(=O)N(CC)C2Nn3c(s/c(=C\c4ccccc4Br)c3=O)=NC21 (stereo not given) | 4.16% (active)
66 | Cc1ccc(C=C2C(=O)NC(=O)NC2=O)cc1 | 108%
67 | Cc1cccc(N2CCC(=O)NC2=S)c1 | 104%
68 | N#C/C(=C\c1ccc(-c2cccc(C(F)(F)F)c2)o1)c1ccccc1 | 97.1%
69 | N#C/C(=C\c1ccc([N+](=O)[O-])cc1)n1nnc2cc(F)c(F)cc21 | 11.7%
70 | CC/C=C\CCC/C=C1/C(=O)C=C[C@@H]1C/C=C\CCCC(=O)OC | 52.4%
71 | CN(C)c1ccc(/C=C(\C#N)c2cc3ccccc3[nH]2)cc1 | 13.3%
72 | O=C(Nc1ccc(Br)cc1)C1=NCCCCN1 | 89.5%
73 | CNC(=O)c1cc(Oc2cccc3nc(NC(=O)Nc4cc(C(F)(F)F)ccc4Cl)ccc23)ccn1 | 101%
74 | COc1cccc(CCNc2ncnc3c2ncn3Cc2nnc3c4ccccc4c(Cl)nn23)c1 | 61.5%
75 | CCOC(=O)c1c(C)nc2c(c1N)/C(=C/c1ccc(OC)cc1)C(=O)N2Cc1ccccc1 | 41.1%
76 | O=S(=O)(NCCNc1nccc(-c2c(-c3ccc(F)c(O)c3)nc3sccn23)n1)c1ccc(F)cc1 | 21.9%
77 | S=C(c1ccc2c(c1)OCO2)N1CCN(c2cccc(Cl)c2)CC1 | 6.73% (active)
78 | CN1CCN(CCOc2ccc(-c3cnc4c(-c5ccc(F)cc5)cnn4c3)cc2)CC1 | -1.23% (active)
79 | O=C(Cc1ccc(/C=C/C(=O)c2ncc[nH]2)cc1)Nc1cc(C(F)(F)F)cc(C(F)(F)F)c1 | 93.7%
80 | CCN(CC)c1ccc(/C=N/NC(=O)Cc2ccc(Nc3ccnc(C(F)(F)F)c3)cc2)c(O)c1 | 8.96% (active)
